# KLF5 inh – suppresses KLF5 promoter-driven expression; DLD-1 KLF5 promoter-luciferase reporter, luminescence; inhibition, % at 5 µM; 290,000 tested, 0.23% active; AID 1700;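 active = inhibition above a per-plate limit of that plate's mean compound inhibition plus 3 SD, cut at about 60% in these data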;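 note: 0% = DMSO wells and 100% = LY294002 at 200 µM; higher means less KLF5 promoter-driven luciferase light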
# IEC-6 cytotox – kills IEC-6 intestinal cells in KLF5 counter-screen. IEC-6 cytotoxicity, luminescence viability. inhibition, % at 5 µM. 290,000 tested, 0.78% active; in the data active = inhibition above about 22%;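 note: 0% = plate median of test compound wells and 100% = cytotoxic reference compound wells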
# BaF3 tox – parental Ba/F3 viability inhibition as JAK2V617F counter-screen | 220,000 tested, 1.1% active | inhibition, % at 5.6 µM | CellTiter-Glo ATP luminescence | AID 1486;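 active = inhibition above a per-campaign cutoff, the mean inhibition of all tested compounds plus 3 SD, cut at about 27% in these data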;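 note: 0% = DMSO wells and 100% = JAK Inhibitor I control wells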
# aSyn UTR inh – 5' untranslated region of α-synuclein, MLPCN primary screen | alpha-synuclein 5'UTR reporter, inhibitor activity | inhibition, % (tested at 7.5 µM) | AID 1813 | 300,000 tested, 0.82% active; in the data active = inhibition above about 60%;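 note: H4 neuroglioblastoma cells stably carrying SNCA 5'UTR luciferase fusion; 0% = DMSO wells and 100% = positive control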
# Ba/F3 V617F tox – reduce viability of Ba/F3 cells dependent on JAK2V617F | inhibition, % at 5.6 µM | 220,000 tested, 1.1% active | Ba/F3 EpoR-JAK2V617F viability, ATP luminescence;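 active = inhibition above the campaign mean plus 3 SD over all tested compounds, cut at about 24% in these data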;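 note: cytokine-independent growth of Ba/F3 cells driven by EpoR plus mutant JAK2; 0% = DMSO-treated cells and 100% = JAK inhibitor I control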
# APP transl inh – APP translation inhibition | 190,000 tested, 0.82% active | inhibition, % at 2 µM | SH-SY5Y APP 5'UTR-luciferase reporter, luminescence;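 active = inhibition above a set limit, derived from the sample mean plus 3 SD, cut at about 45% in these data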
# An asterisk follows results filed as active; · = no result shown. In the library only some 2.2% were active in any assay of this set; here they are far more common.
SMILES,KLF5 inh,IEC-6 cytotox,BaF3 tox,aSyn UTR inh,Ba/F3 V617F tox,APP transl inh
Cc1ccc(N/C(N)=N/c2nc(CSc3nnc(C)s3)cc(=O)[nH]2)c(C)c1,-29.0,9.4,3.6,83.5*,-0.7,93.4*
COc1cccc(C2CC(=O)Nc3cc4c(cc32)CCC4)c1 (configuration not stated),42.8,46.5*,45.0*,84.2*,37.9*,56.7*
O=C(c1ccc2c(=O)n(-c3ccccc3)c(=S)[nH]c2c1)N1CCCCC1,-21.4,1.1,63.5*,4.2,44.8*,-2.5
Cn1c2ccccc2c2cc([N+](=O)[O-])ccc21,-31.5,-0.8,1.7,23.8,-4.7,·
Cn1cc(C(=O)N/N=C/C(Br)=C/c2ccccc2)ccc1=O,-35.0,9.6,2.4,-42.2,1.4,84.7*
CCOC(=O)C1=C(c2ccccc2)ON(C)C1c1ccccc1 (configuration not stated),1.8,-0.9,39.2*,1.6,26.2*,1.5
O=C(NNC(=O)c1ccc2c(=O)n3c(nc2c1)CCC3)c1cccc(Cl)c1,·,·,·,-13.7,·,·
O=C(NNC(=S)NCc1ccccc1)c1ccc(Br)cc1,-5.7,4.7,·,1.9,·,·
O=C(CCc1ccc(S(=O)(=O)NC2CCCCC2)cc1)N(Cc1ccccc1)Cc1ccccc1,-30.6,-7.9,5.5,38.0,1.5,2.1
COc1ccc(-c2nn(-c3ccccc3)cc2/C=N/N=C(N)N)cc1OC,4.4,-4.2,0.8,-19.7,0.0,-4.2
CN(C(=O)COc1ccccc1C(=O)NCCOc1ccccc1)c1ccccc1,-14.9,6.6,36.3*,-19.9,11.1,13.2
CC(C)c1ccc(C2C3=C(COC3=O)Nc3cc4c(cc32)OCO4)cc1 (configuration not stated),71.8*,90.3*,77.2*,122.9*,71.1*,95.0*
COc1ccc2nc(NC(=O)Nc3cccc4ccccc34)sc2c1,-14.1,0.4,3.9,-103.3,-1.2,-76.6
O=C(O)C1CCCN(C(=O)c2cccc3ccccc23)C1 (configuration not stated),-2.0,1.2,·,-23.6,·,·
Cn1ncc(Br)c1NC(=O)Nc1ccc(OC(F)(F)F)cc1,15.0,11.2,31.8*,8.2,3.6,·
O=C(C[N+]1(CC#Cc2ccccc2)CCOCC1)c1ccccc1,-9.0,8.7,0.3,-39.3,2.6,4.8
CCS(=O)(=O)N1Cc2ccccc2CC1C(=O)Nc1ccc(F)c(F)c1 (configuration not stated),-34.2,-0.1,·,-88.3,·,·
CC(C)(C)c1ccccc1OCC(=O)NCCCn1ccnc1,1.3,1.5,·,12.5,·,·
O=C(COC(=O)CN=C1NS(=O)(=O)c2ccccc21)Nc1ccccc1OC(F)F,4.3,3.5,-0.2,-17.9,-1.2,6.4
COC(=O)c1sccc1NC(=O)c1c(-c2ccccc2)noc1C,9.3,20.3,4.8,5.1,-3.1,-9.4
CCOc1ccc(NC(C(=O)Nc2cccc(C(C)=O)c2)c2ccccc2)cc1 (configuration not stated),10.9,6.3,53.7*,0.0,50.7*,4.6
CCN1/C(=C\C(=S)Nc2ccccc2)Sc2ccccc21,-27.0,10.7,6.8,-143.6,-2.4,-63.2
COC(=O)c1sccc1-c1ccc(C(=O)Nc2cccc(Cl)c2)o1,-25.9,-1.7,-1.0,-124.9,-1.4,-19.7
COc1ccc(N(Cc2cc3ccccc3[nH]c2=O)S(=O)(=O)c2ccc(OC)cc2)cc1,-7.1,-0.6,·,-64.1,·,·
Cc1cc(C)c2cc(C(=O)N3CCN(c4ncccc4C(F)(F)F)CC3)[nH]c2c1,-19.2,-0.1,·,3.2,·,·
SMILES,KLF5 inh,IEC-6 cytotox,BaF3 tox,aSyn UTR inh,Ba/F3 V617F tox,APP transl inh
O=C(NCCc1ccccc1)c1ccc2nccnc2c1,-23.4,4.3,4.4,63.1*,-0.4,-74.8
COC(=O)/C(=C\Nc1ccc(Oc2ccc(F)cc2F)nc1)NC(=O)c1ccccc1,-11.6,2.4,36.2*,-1.1,0.0,·
Cc1ccc(C)c(NC(=S)NCc2ccc3[nH]c4c(c3c2)CCCC4)c1,-1.8,0.3,8.0,13.8,0.9,46.9*
CN(C(=S)NCCN1CCOCC1)C(c1ccccc1)c1ccccc1,-43.5,-5.3,44.0*,-8.3,16.1,-7.8
N#Cc1ccc(NC(=O)Nc2ccc(Oc3ccc(NC(=O)Nc4ccc(C#N)cc4)cc3)cc2)cc1,-7.5,3.6,-3.4,73.7*,0.0,·
CN(C)c1ccc(C(=O)c2ccccc2C(=O)O)cc1[N+](=O)[O-],-20.1,-4.4,4.9,-77.1,2.5,-1.8
COC(=O)c1ccc2nc(-c3ccc4c(c3)OCO4)cn2c1,-95.4,-0.8,4.7,95.2*,0.0,-90.0

# Screening data as filed in PubChem.
